# In PubChem BioAssay AID1671190 (National Center for Advancing Translational Sciences (NCATS), 2021):
# Among all 580,000 compounds or so, about 6,100 (1.1%) were called active. Another 15% or so got no clear call; they are omitted. Calls follow the shape of the dose curve; as a rule, active = well fitted inhibition curve with a large enough effect; inconclusive = small, poorly fitted or top-dose-only effect, or another doubt; inactive = no such curve, though single readings can be large or run the other way. What follows is part of a selection rich in actives, with near analogues and random picks from the rest.
# Biological target: Polyunsaturated fatty acid lipoxygenase ALOX12 (Homo sapiens) (UniProt P18054)
# Sequence (P18054 whole entry, looked up): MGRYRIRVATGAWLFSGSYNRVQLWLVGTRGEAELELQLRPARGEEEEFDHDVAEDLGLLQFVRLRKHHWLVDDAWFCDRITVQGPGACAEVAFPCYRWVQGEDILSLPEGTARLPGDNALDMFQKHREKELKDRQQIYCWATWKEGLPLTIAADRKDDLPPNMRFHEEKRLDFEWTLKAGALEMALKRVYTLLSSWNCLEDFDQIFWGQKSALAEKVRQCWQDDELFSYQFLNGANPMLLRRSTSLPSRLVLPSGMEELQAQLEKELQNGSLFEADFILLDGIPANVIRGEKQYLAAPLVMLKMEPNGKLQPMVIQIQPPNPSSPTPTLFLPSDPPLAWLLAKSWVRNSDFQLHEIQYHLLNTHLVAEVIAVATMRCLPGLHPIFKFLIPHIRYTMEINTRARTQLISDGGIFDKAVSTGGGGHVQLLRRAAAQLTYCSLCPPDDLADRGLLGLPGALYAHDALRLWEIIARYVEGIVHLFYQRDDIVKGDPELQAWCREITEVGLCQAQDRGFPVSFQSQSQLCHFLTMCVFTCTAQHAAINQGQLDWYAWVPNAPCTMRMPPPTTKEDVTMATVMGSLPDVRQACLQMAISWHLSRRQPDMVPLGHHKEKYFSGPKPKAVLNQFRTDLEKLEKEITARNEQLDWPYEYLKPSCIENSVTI
# Assay: Primary qHTS assay for inhibitors of human arachidonate 12S-lipoxygenase (ALOX12): Round 2
# Conditions: purified 12hLO, xylenol orange hydroperoxide absorbance; series mostly up to 108 µM; activity change, negative = inhibition: at the top concentration
# Summary of the method: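 Hydroperoxide product was detected by ferrous iron/xylenol orange as the 573 to 405 nm absorbance ratio. Arachidonic acid at 40 uM (final) was turned over for 30 min at room temperature by 150 nM human 12hLO, pH 7.0 Hepes buffer, after 15 min compound preincubation.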
# % is scaled to controls: 0 for no effect and ±100 for the full control effect; potency is read from the fitted curve at half-maximal effect.
SMILES,"activity change, negative = inhibition",Potency
CCc1cccc2c(C(=O)CSc3nncn3C(C)C)c[nH]c12,-38.3% (inactive),
CCOc1ccc(CNC(=O)c2ncoc2-c2cccs2)cc1OC,29.3% (inactive),
CCC(C)Cn1c(O)cc2nn(-c3nc4ccccc4s3)c(=O)c-2c1C (stereo not given),,31.6 µM (active)
COc1cc(C2C(C(=O)c3ccc(C)o3)=C(O)C(=O)N2CCc2ccccc2)ccc1O (stereo not given),,35.5 µM (active)
COC(=O)c1ccc(C(=O)OC(C)C(=O)C23CC4CC(CC(C4)C2)C3)cc1 (stereo not given),8.3% (inactive),
O=S(=O)(c1cc(Cl)ccc1Cl)N1CCN(Cc2ccco2)CC1,-3.3% (inactive),
Cc1c(C(=O)N2CCOC(C)C2)cnn1-c1ccc(F)cc1 (stereo not given),12.1% (inactive),
COC(=O)C1CCCCN1S(=O)(=O)c1cc(Cl)ccc1Cl (stereo not given),8.51% (inactive),
Cc1cc(C)c(-c2csc(NC(=O)Cn3ncc4ccccc4c3=O)n2)c(C)c1,-28.9% (inactive),
N#Cc1ccc(CN2C[C@@H]3C[C@H]2C(=O)Nc2ccccc2O3)cc1,11.6% [at 176 µM] (inactive),
CSc1ccc(/C=N/Nc2c(Cl)cc(Cl)cc2Cl)cc1,,4.47 µM (active)
CCOC(=O)c1c(NC(=O)c2c(-c3ccccc3)noc2C)sc2c1CCC2,-13.9% (inactive),
Cc1ccc(-c2nnc3c4ccccc4c(C)nn23)cc1NC(=O)c1cccc(Br)c1,0% (inactive),
CC(C)Cn1nc(C(=O)OCC(=O)Nc2ccc(OC(F)(F)F)cc2)c2ccccc2c1=O,3.44% (inactive),
CCc1ccc(Nc2n[n+](-c3ccccc3)c(-c3cccc(Cl)c3Cl)s2)cc1,,39.8 µM (active)
CN(CC(=O)Nc1cc(Cl)ccc1F)Cc1ccccc1N1CCCCC1,10.9% (inactive),
COc1ccc(-c2nnc(SC(=O)N3c4ccccc4Sc4ccccc43)o2)cc1,,8.91 µM (active)
N#Cc1ccc(-c2nc(C(=O)NC3CCCCCC3)no2)cc1,7.37% (inactive),
O=C(NN=CC=Cc1ccccc1)C(O)C(O)C(=O)NN=CC=Cc1ccccc1 (stereo not given),-0.942% (inactive),
CCC1c2nccn2CCCN1C(=O)c1ccc(Cn2cncn2)o1 (stereo not given),49% (inactive),
CCCCc1nc2sc(C(=O)OCC)c(N)c2c2c1COC(C)(C)C2,10.5% (inactive),
Cn1c(=O)c2c(nc(CN3CCc4ccccc4C3)n2CCCc2ccccc2)n(C)c1=O,10.8% (inactive),
O=C(Cc1ccccc1F)NC(c1ccc2c(c1)CCC2)c1cccs1 (stereo not given),-26.6% (inactive),
COCCNC(=O)COc1ccc2c(C)c(Cc3ccccc3)c(=O)oc2c1C,-38.9% (inactive),
CCN(CC)C(=O)Oc1ccc2c(C)c(-c3ccc(OC)cc3)c(=O)oc2c1,55.5% (inactive),

SMILES,"activity change, negative = inhibition",Potency
COc1cc(/C=N/Nc2ccc(C)cc2)cc(Br)c1O,,10 µM (active)
CCC(=O)N1N=C(c2ccc(OC)cc2)CC1c1cn(-c2ccccc2)nc1-c1cccs1 (stereo not given),-24.7% (inactive),
O=C(Cc1ccc(Cl)cc1)NCc1nnc2ccc(-c3ccc(F)cc3)nn12,-6.29% (inactive),
O=C(/C=C/c1ccc(Cl)c([N+](=O)[O-])c1)c1cccnc1,,17.8 µM (active)
COc1ccc(-c2noc(C(=O)O)c2[C@@H](C)NS(=O)(=O)c2ccccc2)cc1,24.3% [at 176 µM] (inactive),
O=C(c1cccc(Cl)c1)N1CCC2(CC1)NCc1ccccc1NC2=O,3.75% [at 6.33 µM] (inactive),
Cc1ccsc1C1C(C#N)=C(N)OC2=C1C(=O)CC(C)C2 (stereo not given),-15.6% (inactive),
Cc1nc2nc(CC(=O)NCc3ccccc3)nn2c(C)c1Cc1ccc(Cl)cc1,-9.31% (inactive),
Cc1ccc(C(=O)NC(c2ccc3c(c2)OCCCO3)C(C)C)cn1 (stereo not given),-5.47% (inactive),
Fc1ccc(/C=N/N=C/c2ccc(F)cc2F)c(F)c1,61.1% (inactive),
O=C1CSc2ccc(C(=O)Nc3cccc(COC(=O)c4ccc5c(c4)NC(=O)CS5)c3)cc2N1,30.1% (inactive),
O=C(CNc1ccccc1)NNC(=O)c1cc(-c2ccccc2)nn1-c1ccccc1,7.23% (inactive),
Cc1cc2c(cn1)C(=O)c1ccccc1-2,-6.61% (inactive),
CC1(C)Cc2sc3c(=O)n(Cc4ccc(Cl)cc4Cl)cnc3c2CO1,-10.1% (inactive),
N#Cc1ccccc1Sc1ccccc1C(=O)Nc1ccc2c(c1)CCC2,,20 µM (active)
Cc1ccc(NC(=S)NCCc2ccc(Cl)cc2)c(C)c1,,35.5 µM (active)
CCCOc1ccc(/C(O)=C2/C(=O)C(=O)N(CCN(C)C)C2c2ccc(OC)c(OC)c2)cc1 (stereo not given),0% (inactive),
O=C(COc1ncnc2ccccc12)Nc1cc(F)ccc1F,1.32% (inactive),
Cc1oc(-c2ccccc2)nc1Cn1ncc2ccccc2c1=O,-5.85% (inactive),
COc1ccc(S(=O)(=O)N2CCC(C(=O)Nc3cccc(C)c3)CC2)c2cccnc12,26.8% (inactive),
CCN(CC)CCC(=O)Nc1c(C(=O)OC)[nH]c2ccccc12,2.76% (inactive),
N#CC1=C(N)OC2=C(C(=O)CC(c3ccccc3)C2)C1c1cccs1 (stereo not given),,11.2 µM (active)
O=C(NCCc1ccccn1)c1nc(Cn2cc([N+](=O)[O-])cn2)no1,1.76% (inactive),
CC(=O)c1ccc(NC(=O)[C@@]2(CC(=O)O)CC(c3ccc(Br)cc3)=NO2)cc1,,44.7 µM (active)
CCOc1ccccc1NC(=O)c1cnc(N2CCCCC2)c2ccccc12,7.78% (inactive),

SMILES,"activity change, negative = inhibition",Potency
COC(=O)c1sc2ncccc2c1-n1c(C)ccc1C,3.01% (inactive),
Cc1ccc(C(=O)N/C(=C\c2ccco2)C(=O)N2CCSCC2)cc1C,14.6% (inactive),
N#Cc1ccccc1S(=O)(=O)N1CCN(Cc2c(O)ccc3ccccc23)CC1,,11.2 µM (active)
O=C1Cc2c(-c3ccc(Oc4ccccc4)cc3)n[nH]c2CN1CCc1ccncc1,14.1% [at 176 µM] (inactive),
COC(=O)c1nc(-c2ccc(F)cc2)no1,-31.2% (inactive),
Cc1ccccc1CN(C)C(C)c1nc(-c2cccs2)no1 (stereo not given),11% (inactive),
Cc1ccc(C(=O)N2CCC(c3n[nH]c(=O)n3-c3ccccc3)CC2)cc1F,,28.2 µM (active)
COc1ccc2c(C)c(-c3cccc4ccccc34)c(=O)oc2c1,-4.87% (inactive),
COc1ccc(C(=O)NC(=S)NNC(=O)c2c(-c3ccccc3)noc2C)cc1,,35.5 µM (active)
C/C(=N\NC(=O)CNC(=O)C(c1ccccc1)c1ccccc1)c1ccc(C)cc1,11% (inactive),
O=C(COC(=O)c1cnccn1)Nc1ccc(Cl)cc1C(F)(F)F,,10 µM (active)
Cc1nc(N2CCN(CC(=O)N3CCCC3)CC2)c(C#N)c2c1COC(C)(C)C2,0.987% (inactive),
N#Cc1cccc(CN2CCC(c3ccnn3CCO)CC2)c1,2.21% (inactive),
COc1ccc(NC(=O)CN(C)C(=O)c2nc(-c3ccccc3)oc2C)cc1,-28.5% (inactive),
Cc1cccc(-n2c(C)cc(/C=N/NC(N)=S)c2C)c1,,44.7 µM (active)
Nc1ccc(-c2cc(C(=O)O)c3cc(Cl)ccc3n2)cc1,-28.1% (inactive),
CC1CCN(CCCNC(=O)c2cc(=O)c3ccccc3o2)CC1,-3.13% (inactive),
Cc1ccc(N/N=C/C=C/c2ccccc2)cc1Cl,,2.82 µM (active)
CCN1C(=O)N/C(=C/c2cn(CC(=O)Nc3ccc(F)cc3)c3ccccc23)C1=O,-78.9% (inactive),
COCCN1C(=O)C(=O)/C(=C(/O)c2ccc(S(=O)(=O)N3CCOCC3)cc2)C1c1ccc(OC)c(OC)c1 (stereo not given),-19.4% (inactive),
COc1cc(Nc2nc3ccccc3nc2NS(=O)(=O)c2ccc(C)cc2)cc(OC)c1,-0.377% (inactive),
O=c1oc2ccccc2cc1S(=O)(=O)c1cccc(Cl)c1,-19.4% (inactive),
O=C(c1cccnc1)N(c1cc2sc(=O)oc2c2ccccc12)S(=O)(=O)c1ccccc1,,15.8 µM (active)
Cc1ccc(C(=O)N2CCC3(CC2)NC(=O)N(Cc2ccc(F)cc2)C3=O)cc1,14.3% (inactive),
N#C/C(=C/c1ccco1)c1nc2ccccc2[nH]1,,39.8 µM (active)

SMILES,"activity change, negative = inhibition",Potency
CCN(CC(=O)NC(=O)NCC(C)C)C1CC1,19.4% (inactive),
COc1ccc(C2CC(=O)c3cnc4c(c3C2)c(=O)[nH]c(=O)n4CCC(C)C)cc1 (stereo not given),-3.93% (inactive),
Cc1cccc(Oc2c(C(F)(F)F)oc3cc(OCC(=O)OCCC(C)C)ccc3c2=O)c1,11.5% (inactive),
CCCOc1ccc(-c2nc(C#N)c(N3CCN(C(=O)c4ccco4)CC3)o2)cc1,-45.2% (inactive),
Cc1ccc(-c2csc(Nc3ccccc3)n2)c(C)c1,-61.9% (inactive),
CN(Cc1ccco1)c1cc(-c2ccccc2C(F)(F)F)ncn1,-17.5% (inactive),
CCNC(=O)O[C@@H]1CO[C@H]2[C@@H]1OC[C@@H]2NC(=S)Nc1cccc2ccccc12,,56.2 µM (active)
Cc1ccc(C2CC(=O)C3=C(C2)OC(N)=C(C#N)C32C(=O)Nc3ccccc32)cc1 (stereo not given),6.42% (inactive),
O=C(NCc1ccc(Cl)c(Cl)c1)C1CCN(c2ncnc3nc[nH]c23)CC1,-1.44% (inactive),
Cc1ccc(NC(=O)CN2C(=O)C(C)(C)c3cc(S(=O)(=O)N4CCCCC4)ccc32)cc1F,1.73% (inactive),
Cc1cc(C)c(/C=N/NC(=O)c2ccccc2)c(C)c1,-20.9% (inactive),
COc1ccc(C(=O)c2sc(Nc3cccc(F)c3)nc2N)cc1,3.41% (inactive),
CC1(C)Cc2c(sc3c2c(=O)n(CCO)c(=O)n3CCc2ccccc2)CO1,-41.7% (inactive),
O=C(Nc1ccc(Cl)cc1)c1csc(C(O)c2cccc(C(F)(F)F)c2)n1 (stereo not given),,22.4 µM (active)
O=C(CCc1c[nH]c2ccccc12)Nc1ccc(F)cc1,-4.74% (inactive),
Cc1[nH]nc2c1C(c1ccccc1Br)C1=C(COC1=O)N2 (stereo not given),-14.3% (inactive),
COc1ccc2cc(CNC(=O)c3nccnc3N)ccc2c1,-2.78% (inactive),
O=C(Oc1ccc2cc(-c3ccccc3)c(=O)oc2c1)N1CCOCC1,-0.175% (inactive),
Cc1ccc(CN2CCN(C(=O)CCC[C@H]3NC[C@@H]4C[C@H]3CN(Cc3ccccc3)C4)CC2)cc1,-13.9% (inactive),
Cc1cccc(CN2CCC3(Cc4ccccc4CNC3=O)C2)c1 (stereo not given),3.12% [at 6.33 µM] (inactive),
Cc1ccc(-c2csc(N(Cc3ccco3)C(=O)c3cccs3)n2)cc1,-3.04% (inactive),
O=C(c1cn[nH]c1)N1CC2(CN(Cc3cccc(Cl)c3)CC2COc2ccccc2)C1 (stereo not given),13.7% [at 176 µM] (inactive),
CN(c1ccccc1)S(=O)(=O)c1ccc(NC(=O)COc2ccccc2)cc1,36.6% (inactive),
CCCNC(=O)NNC(=O)c1cn(C)c2ccccc12,-3.21% (inactive),
COc1ccc(-c2nc3cnccn3c2NC2CCCCC2)cc1-c1cccc(Cl)c1,,7.94 µM (active)
